Data taken from paper PMC7826789 (International Journal of Molecular Sciences, 2021).

With `COc1cc2ncnc(Nc3cccc(Cl)c3F)c2cc1O[C@H]1CC[C@H]([C@@H]2NCCNC2=O)CC1` [BI00133844] the Kinases covered (SRC) was “SRC”.

`CCCS(=O)(=O)Nc1ccc(F)c(-n2cc(-c3cncc(OC)c3)nn2)c1F` [BI00865461] was tested, and the Kinases covered (SRMS) was “SRMS”.

`COc1cc2ncn(-c3cc(OCC4CCCO4)c(C(N)=O)s3)c2cc1OC` (centres unmarked) [GSK204607] was tested, and the Kinases covered (STK10) was “STK10”.

With `COc1ccc2cc(-c3c(-c4ccncc4)nc(-c4ccc(S(C)(=O)=O)cc4C)n3C)ccc2c1` [SB-633825] the Kinases covered (STK10) was “STK10”.

For `CC(C)N1CC(=O)N(C)c2cnc(Nc3cccc(S(=O)(=O)CCN4CCOCC4)c3)nc21` [BI00009348], the Kinases covered (STK16) was “STK16” and the Kinases covered (TAK1) was “TAK1”.

In the case of `C[C@@H]1CCNC(=O)c2cc3ccc(C(=O)Nc4nc5ccccc5n4CCCN(C)C)cc3n21` [BI00645435], the Kinases covered (STK17B) is reported as “STK17B”.

In the case of `CNc1nc(-c2ccc3c(N)n[nH]c3c2)cc(N2C[C@@H](C(=O)Nc3ccccc3)CC[C@H]2C)n1` [GSK2298859], the Kinases covered (STK17B) is reported as “STK17B”.

With `O=C(Nc1cccc(-c2nn3ncccc3c2-c2ccnc(Nc3cccnc3)n2)c1)c1c(F)cccc1F` [GSK312879] the Kinases covered (STK36) was “STK36”.

With `COC[C@@H](C)N[C@H]1CC[C@H](Nc2cc(-c3cccc(NCC4(C#N)CCOCC4)n3)c(Cl)cn2)CC1` [NVP-2] the Kinases covered (TAOK3) was “TAOK3”.

For `CN(C)C/C=C/C(=O)Nc1ccc(C(=O)Nc2cccc(Nc3ncc(Cl)c(-c4c[nH]c5ccccc45)n3)c2)cc1` [THZ1], the Kinases covered (TBK1) was “TBK1”.
